Potency and activity, negative = inhibition data for 72 compounds are collected here from PubChem BioAssay AID1030 (National Center for Advancing Translational Sciences (NCATS), 2008).

The campaign covered roughly 220,000 compounds. About 16,000 (7.3%) were called active. Another 25% or so got no clear call; they are omitted. Calls follow the shape of the dose curve; as a rule, active = well fitted inhibition curve with a large enough effect (not every such curve was filed as active); inconclusive = small, poorly fitted or top-dose-only effect, or another doubt; inactive = no such curve, though single readings can be large or run the other way. Shown is part of a subset that was picked to be rich in actives. Where a call stands in place of a potency, no number is given.
Potency is read from the fitted curve at half-maximal effect.

Aldehyde dehydrogenase 1A1 (Homo sapiens), sequence (P00352 whole entry, looked up): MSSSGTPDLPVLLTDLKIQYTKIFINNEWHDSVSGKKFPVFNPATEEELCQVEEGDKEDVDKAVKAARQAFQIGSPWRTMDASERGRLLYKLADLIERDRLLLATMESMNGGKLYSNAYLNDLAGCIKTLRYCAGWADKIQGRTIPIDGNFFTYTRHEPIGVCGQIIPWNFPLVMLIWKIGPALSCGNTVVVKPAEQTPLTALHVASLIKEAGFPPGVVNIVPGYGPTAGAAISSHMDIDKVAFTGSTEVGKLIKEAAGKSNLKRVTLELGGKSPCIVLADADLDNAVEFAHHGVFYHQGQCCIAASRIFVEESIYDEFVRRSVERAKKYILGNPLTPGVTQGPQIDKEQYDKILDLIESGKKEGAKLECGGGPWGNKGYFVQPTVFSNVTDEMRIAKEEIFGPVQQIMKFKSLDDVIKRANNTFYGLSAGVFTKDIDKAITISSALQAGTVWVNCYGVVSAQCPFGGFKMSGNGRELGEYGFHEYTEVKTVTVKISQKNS

This assay has as its target Aldehyde dehydrogenase 1A1 (Homo sapiens) (UniProt P00352). The assay is described as follows: qHTS Assay for Inhibitors of Aldehyde Dehydrogenase 1 (ALDH1A1). To be noted: Purified ALDH1A1, NADH fluorescence, propionaldehyde substrate; series mostly up to 75.3 µM.
In the case of `Cc1cc(NC(=O)CSc2nnc(Nc3ccccc3F)s2)no1`, the Potency result was “inactive”.

Turning to `O=C(O)C1C2C=CC(C2)C1C(=O)N1CCN(CCO)CC1` (configuration not stated), the Potency entry is “inactive”.

On to `O=C(NCc1ccccc1Cl)C1CCCO1` (configuration not stated), for which the Potency result is “inactive”.

For the compound `CCCCn1c(N)c(N2CCOCC2)c(=O)n(CC(=O)NCCc2ccccc2)c1=O`, the Potency result was “inactive”.

On to `CC1=C(/C=C/C(C)=C/C=C/C(C)=C/C=C/C=C(C)/C=C/C=C(C)/C=C/C(=O)[C@]2(C)C[C@@H](O)CC2(C)C)C(C)(C)C[C@H](O)C1`, for which the Potency result was “inactive”.

In the case of `Cc1cccc(S(=O)(=O)CC(=O)Nc2nc(-c3ccccc3)cs2)c1`, the Potency result is “inactive”.

Take `O=C(Cn1ncc(N2CCCC2)c(Br)c1=O)c1ccc(Cl)cc1`: the Potency result is “inactive”.

On to `COc1ccc(NC(=O)CN2CCN(S(=O)(=O)c3ccc(F)cc3)CC2)cc1Cl`, for which the Potency result was “inactive”.

With `COc1cc(CN2CCNC(=O)C2CC(=O)NCCc2ncccc2C)cc(OC)c1` (configuration not stated), the Potency is 23.8 µM (active).

On to `Cc1ccc(-c2n[nH]c(=S)n2/N=C/c2cc3c(cc2[N+](=O)[O-])OCO3)cc1`, for which the Potency result was “inactive”.

As to `N#Cc1ccc(Oc2ccc(C(F)(F)F)cc2NC(=O)c2ccc(F)cc2)cc1`, the Potency entry is “inactive”.

In the case of `CC1(C)OC(=O)C(=CNC(CO)C(=O)O)C(=O)O1` (configuration not stated), the Potency result is “inactive”.

With `Cc1nc(S(=O)(=O)c2ccc(Br)cc2)nc2c1CCC2`, the Potency result is “inactive”.

As to `c1ccc(Cc2cc[n+](Cc3ccccc3)cc2)cc1`, the Potency entry is “inactive”.

As for `O=C(O)C[C@@H]1NC(=O)[C@H](Cc2ccccc2)NC1=O`, the Potency result was “inactive”.

In the case of `O=C(CCC1CCCN(C(=O)Cc2ccc(F)cc2)C1)N1CCN(c2ccccn2)CC1` (configuration not stated), the Potency result was “inactive”.

In the case of `O=C(/C=C/c1ccccc1)c1ccccc1O`, the Potency entry was “inactive”.

`COCCCNC(=S)NC(=O)c1ccc([N+](=O)[O-])cc1`: the Potency was 20 µM (active).

Regarding `O=C(NCc1cccnc1)c1nc(-c2cccs2)no1`, the Potency result was “inactive”.

As for `O=C(CN1C(=O)CCC1=O)Nc1ccc(S(=O)(=O)N2CCOCC2)cc1`, the Potency result was “inactive”.

With `O=C(Nc1ccc(N2CCOCC2)cc1)c1ccc2c(c1)OCO2`, the Potency entry was “inactive”.

For `CCOCCc1c(O)nc(SCC(=O)NCc2ccco2)[nH]c1=O`, the Potency result was “inactive”.

With `Cc1ccnc(N2C(=O)c3ccccc3C2Nc2ccc3c(c2)OCCO3)c1` (configuration not stated), the Potency result was “inactive”.

Consider `COCC1CCCN(Cc2cn[nH]c2-c2cc3ccccc3o2)C1` (configuration not stated), for which the Potency result was “inactive”.

As to `COC(=O)C1=C(C(=O)OC)[C@@H]2N(C)c3ccccc3[C@@]23C[C@@H](C(=O)OC)N(S(=O)(=O)c2cccs2)C3=N1`, the activity, negative = inhibition was 0.268% [at 13.5 µM] (inactive).

As to `N/C(=N\OC(=O)Cc1ccccc1[N+](=O)[O-])c1ccc(Br)cc1`, the Potency entry is “inactive”.

Regarding `CC(c1ccco1)N(C(=O)c1ccc(S(=O)(=O)N2CCCCC2)cc1)c1ccccn1` (configuration not stated), the Potency was 12.6 µM (active).

Regarding `O=C(c1ccco1)N1CCC[C@@]2(CCN(Cc3nccs3)C2)C1`, the Potency was 25.1 µM (active).

Take `O=C(c1cccc(F)c1)N1CCC(O)(c2cccnc2)CC1`: the Potency entry is “inactive”.

Regarding `O=C(NC(=S)Nc1cc(C(F)(F)F)ccc1N1CCOCC1)c1ccc(-c2cccc(Cl)c2)o1`, the Potency entry was “inactive”.

Consider `COc1ccccc1C(=O)CSc1cccc[n+]1[O-]`, for which the Potency was 14.1 µM (active).

With `COc1cccc(CNC(=O)CCC2CCCN(C(=O)c3ccoc3C)C2)c1` (configuration not stated), the Potency was 22.4 µM (active).

With `CCn1c(SCC(=O)Nc2ccc3c(c2)OCCO3)nc2c(c1=O)SC(C)C2` (configuration not stated), the Potency entry is “inactive”.

Consider `CCN(CC)CCN(C(=O)c1ccc(N2C(=O)CCC2=O)cc1)c1nc2cc3c(cc2s1)OCO3`, for which the Potency is 20 µM (active).

On to `COc1ccc(C(=O)NNC(=S)NC(=O)c2ccccc2[N+](=O)[O-])cc1`, for which the Potency entry was “inactive”.

As to `CN(Cc1cccs1)C(=O)Cc1c[nH]c2ccccc12`, the Potency entry is “inactive”.

As for `COc1cc(C(=O)Nc2cc(C(F)(F)F)ccc2-n2cncn2)cc(OC)c1OC`, the Potency result is “inactive”.

For `CC(C)Nc1ncnc2c1nnn2Cc1ccccc1`, the Potency is 12.6 µM (active).

In the case of `O=C(COC(=O)c1ccc(Cl)nc1)NCc1cccs1`, the Potency is 8.91 µM (active).

As to `CSc1ncccc1C(=O)Nc1nc2ccc(F)cc2s1`, the Potency result was “inactive”.

For `CCCCCCCC/C=C\CCCCCCCC(=O)OC[C@H](CO)OC(C)=O`, the Potency entry is “inactive”.

For the compound `CCN1CCN(CC(=O)c2cc(OC)c(OC)c(OC)c2)CC1`, the Potency is 28.2 µM (active).

As to `COc1ccc(OC)c(C(c2nnnn2C(C)(C)C)N2CCc3ccccc3C2)c1` (configuration not stated), the Potency result was “inactive”.

As to `Cc1ccc(CC2CC(=O)N(c3nc(C)cc(C)n3)C2=O)cc1` (configuration not stated), the Potency result was “inactive”.

Take `CCCCC(=O)NCc1ccc(F)cc1`: the Potency entry was “inactive”.

With `O=C(COC(=O)c1ccco1)NCc1ccc(Cl)cc1`, the Potency result is “inactive”.

Regarding `CCN(CC)CCCNC(=O)Cn1cnc2sc(C)c(S(=O)(=O)N3CCN(c4ncccn4)CC3)c2c1=O`, the Potency entry is “inactive”.

For the compound `CCOC(=O)CSc1ccccn1`, the Potency entry is “inactive”.

As for `CN(CCOc1ccc(Br)cc1)CC(=O)Nc1cccc(S(=O)(=O)NC2=NCCC2)c1`, the Potency result is “inactive”.

In the case of `COc1cc(/C=N/O)cc(Br)c1OS(=O)(=O)c1ccc(C)cc1`, the Potency was 1.58 µM (active).

In the case of `Cc1nc2sc(C(=O)c3ccccc3)c(N)c2c2c1CCCC2`, the Potency was 3.98 µM (active).

With `Cc1ccccc1-c1ccc(C(=O)O)s1`, the Potency result was “inactive”.

For `CCNC(=O)CC1C(=O)N(c2ccc(F)cc2)C(=O)N1Cc1cccs1` (configuration not stated), the Potency entry was “inactive”.

As to `COc1ccc(Cl)cc1C(=O)NNC(=S)NC1CCCC1`, the Potency result was “inactive”.

Turning to `Cc1cccc(NC(=O)c2cccc(C(F)(F)F)c2)c1`, the Potency result is “inactive”.

Regarding `Cc1ccc2nc(-c3ccccn3)cc(C(=O)Nc3ccc4c(c3)OCO4)c2c1`, the Potency result is “inactive”.

Turning to `Cc1ccc(-c2noc(CN3CCN(Cc4ccccc4)CC3)n2)cc1`, the Potency is 28.2 µM (active).

In the case of `COc1ccc(OCC(=O)NCCc2ccc(S(N)(=O)=O)cc2)cc1`, the Potency entry was “inactive”.

With `C/C(=N\NC(=O)c1nc(C)cc(C)n1)c1ccccc1`, the Potency entry is “inactive”.

As to `CCC(=O)c1ccc(N2CCN(C(=O)c3cc([N+](=O)[O-])ccc3F)CC2)c(F)c1`, the Potency result is “inactive”.

For the compound `CCCn1c(SCC(=O)N2CCc3ccccc32)nnc1-c1ccncc1`, the Potency entry is “inactive”.

For `CC1CCC(NC(=O)C2c3ccccc3C(=O)N2Cc2ccc3c(c2)OCO3)CC1` (configuration not stated), the Potency entry was “inactive”.

Turning to `O=C(CSc1nc(-c2ccco2)cc(C(F)(F)F)n1)N1CCc2ccccc2C1`, the Potency was 11.2 µM (active).

Take `Cn1c(CNc2nc(-c3ccccc3)cs2)nnc1SCC(=O)c1ccccc1`: the Potency result was “inactive”.

On to `O=C(NCc1cccnc1)c1cn(-c2ccccc2)nc1-c1cccs1`, for which the Potency is 3.98 µM (active).

On to `CS(=O)(=O)N(CC(=O)N/N=C/c1ccccn1)c1ccc(Oc2ccccc2)cc1`, for which the Potency entry was “inactive”.

Take `O=C(c1ccc2ccccc2n1)N1CCN(c2ccccc2Cl)CC1`: the Potency entry was “inactive”.

As for `COc1ccccc1Cn1c(C)nnc1-c1cnn(C)c1N`, the Potency result is “inactive”.

For the compound `COc1ccc(C(=O)CSc2nnc(-c3ccco3)o2)cc1`, the Potency entry is “inactive”.

Turning to `CCc1c(-c2ccccc2)nc(N)c(C#N)c1-c1cccs1`, the Potency entry is “inactive”.

`COc1ccc(/C=C/C2=CC(C)(C)NC(=S)N2)c(OC)c1`: the Potency was 0.708 µM (active).

`O=C(Nc1n[nH]c(C(F)(F)F)n1)c1cccs1`: the Potency entry was “inactive”.
